D3 antag = antagonists of human D3 dopamine receptor; P35462; hit rate 2.5% among 360,000; max response, negative = inhibition, %; D3R cells, DiscoveRx beta-arrestin luminescence, antagonist mode; hits give low values; in the data active = max response below about -50%; inconclusive = no clear call, values can overlap the other calls
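Cells plated overnight at 1500 cells/well, then exposed to library compounds with dopamine controls for 90 minutes at 37 degrees C. DiscoveRx reagent added for 30–60 minutes at room temperature; luminescence read, quantitative HTS format.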
D1 PAM = potentiators of human D1 dopamine receptor. P21728. HEK293 TREx D1 cells, calcium flux, dopamine EC20 potentiation. potentiation, % at 10 µM. hit rate 0.036% among 360,000; in the data active = potentiation above about 30%
Target sequence (P21728 whole entry, looked up): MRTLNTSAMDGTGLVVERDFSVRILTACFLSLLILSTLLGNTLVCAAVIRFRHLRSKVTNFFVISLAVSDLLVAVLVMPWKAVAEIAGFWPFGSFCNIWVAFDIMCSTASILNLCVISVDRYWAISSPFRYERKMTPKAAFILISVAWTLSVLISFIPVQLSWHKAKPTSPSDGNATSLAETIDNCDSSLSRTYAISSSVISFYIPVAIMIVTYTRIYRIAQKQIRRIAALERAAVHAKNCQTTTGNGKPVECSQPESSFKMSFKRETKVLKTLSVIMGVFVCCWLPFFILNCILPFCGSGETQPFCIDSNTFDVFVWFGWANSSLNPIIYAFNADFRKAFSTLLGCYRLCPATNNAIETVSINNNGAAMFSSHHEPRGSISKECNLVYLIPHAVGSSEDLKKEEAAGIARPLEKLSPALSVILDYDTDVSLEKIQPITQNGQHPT
DRD3 agonist = D3 dopamine receptor (human) agonism. D3R DiscoveRx beta-arrestin cells, luminescence, 90 min. max activation, %. hit rate 0.58% among 410,000. AID 652048; in the data active = max activation above about 30%
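Agonist-mode cell screen: cells plated at 1500/well and incubated overnight at 37 °C, then exposed to library compounds for 90 min at 37 °C. Detection reagent was added for 30–60 min at room temperature, and luminescence was read.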
D1 ag = human D1 receptor agonism | P21728 | HEK293 T-REx D1 cells, calcium flux, agonist mode | activation, % at 2 µM | hit rate 1% among 360,000 | AID 504660; in the data active = activation above about 30%
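Agonism was scored from calcium flux recorded over 180 s (1 read/s) after pintool compound addition, following a 10-cycle baseline. Cells were inducible force-coupled HEK293 TREx D1, plated overnight at 30 C and loaded with no-wash calcium dye.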
D1 antag = human D1 dopamine receptor antagonism; P21728; hit rate 3.2% among 360,000; activity change, negative = inhibition, % at 10 µM; HEK293 TREx D1 cells, calcium flux, dopamine EC80; hits give low values; in the data active = activity change below about -30%
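Cells carrying a force-coupled, tetracycline-inducible human D1 receptor report calcium flux. Each well gets a 10 s baseline, compound with 180 s monitoring, then an EC80 dopamine stimulus with a second 180 s kinetic read.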
Large screens that a line does not name were inactive. This is a sample that favours compounds with a hit; in the whole collection about 6% have one here.

COc1ccc(C(CNC(=O)c2cccc(S(=O)(=O)N3CCCC(C)C3)c2)N(C)C)cc1 (stereo not drawn)	D3 antag -65 (no result: D1 PAM)
Cc1nc2cccnc2n1C1CCN(S(=O)(=O)N(C)C)CC1	D1 antag -37 (no result: D3 antag)
COc1cccc(CC2CC(=O)N(CCc3ccc4c(c3)OCO4)C2=O)c1 (stereo not drawn)	D1 ag 34
Cc1cccc(C)c1NC(=S)NCCc1ccc(O)c(O)c1	D1 antag -48
Cc1ccc2c(c1)C(c1ccc(F)cc1)N(C(=O)c1ccccc1Br)CC(=O)N2 (stereo not drawn)	none
CC(C)(O)CC[C@@H](O)[C@](C)(O)C1CC[C@@]2(O)C3=CC(=O)[C@]4(O)C[C@@H](O)[C@@H](O)C[C@]4(C)C3CC[C@]12C (stereo partly drawn)	D1 antag -33.5
O=C(NCc1ccccc1F)C1CCCN1C(=O)NCc1ccccc1 (stereo not drawn)	none
NS(=O)(=O)c1ccc(CCNC(=O)c2ccc(Cl)nc2)cc1	none
CC1CCC(NC(=O)c2ccc(NC3=NC4CS(=O)(=O)CC4S3)cc2)CC1 (stereo not drawn)	none
Cc1nc(-n2nc(C)c(Cc3ccc4c(c3)OCO4)c2C)sc1C(=O)Nc1ccc(Cl)cc1	none (no result: D3 antag)
CC(=O)Oc1ccc2c(c1)C(=O)CCCCCC(=O)O2	D3 antag -70 (no result: D1 PAM, D1 ag, D1 antag)
Cc1cc2c(s1)c1cnn(Cc3ccccc3Cl)c(=O)c1n2C	none (no result: D3 antag, DRD3 agonist)
CCN(CC)CCNC(=O)c1ccc(NC(=O)c2ccc(COc3ccccc3)cc2)cc1	none
Fc1cccc(NC(=S)N2CCc3ccccc32)c1	none
COc1ccc(CNc2ncc(-c3ccc(F)cc3)n2C)cc1OC	D1 antag -41.3
COc1ccc(C2(C(=O)Nc3cc(C)on3)CCOCC2)cc1	D1 antag -60
COc1ccccc1CN1CCN(Cc2nc(-c3ccc(C)cc3)oc2C)CC1	none
O=C(CCNS(=O)(=O)c1ccc2c(c1)CCCC(=O)N2)NCc1ccc(Cl)cc1	none (no result: D3 antag)
COc1cc(CCN=Cc2cc(Cl)cc(Cl)c2O)c([N+](=O)[O-])cc1OC	D3 antag -50 (no result: D1 PAM, D1 ag, D1 antag)
O=C(c1ccccc1-c1nc(-c2ccc(Cl)cc2)no1)N1CCCC1	D1 antag -35
CN(C(=O)COC(=O)c1ccc(Cl)c(S(=O)(=O)NCc2ccccc2)c1)C1CCS(=O)(=O)C1 (stereo not drawn)	none (no result: D1 PAM, D1 ag, D1 antag)
Cn1cccc1/C=N/n1c(-c2ccc(C(C)(C)C)cc2)n[nH]c1=S	none
O=C1CC(NCc2ccc3c(c2)OCO3)C(=O)N1CCc1ccccc1 (stereo not drawn)	none
Cc1cccc(C)c1OCCCCn1c(C2CC(=O)N(c3ccc(F)cc3)C2)nc2ccccc21 (stereo not drawn)	D1 ag 36 (no result: D3 antag)
O=[N+]([O-])/C=C\c1ccc(N2CCCC2)c(F)c1	D1 ag 126.7
COc1ccc(OCC(=O)N2CCN(c3cccc(Cl)c3)CC2)cc1	none
CN(C)CCCN(C(=O)CCOc1ccccc1)c1nc2c(F)cccc2s1	D3 antag -99
COc1ccc(CCNC/C=C/c2ccccc2)cc1	D3 antag -58.7 (no result: D1 PAM, D1 ag, D1 antag)
CCCCNc1cc(C)nc(NCc2ccccc2)n1	D3 antag -63, D1 ag 61, D1 antag -52
CCOc1ccc2cc(-c3nnc(Nc4ccccc4F)s3)c(=O)oc2c1	none (no result: D3 antag)
c1csc(-c2nc(CN3CCSCC3)cs2)c1	D3 antag -57.8
CCCCC(=O)NC(c1ccc(Cl)cc1Cl)c1ccc2cccnc2c1O (stereo not drawn)	DRD3 agonist 33.0
Cc1cccc(N(C)S(=O)(=O)c2cc(-c3cnc(C4CC4)o3)ccc2C)c1	D1 antag -31.8 (no result: D3 antag)
CCc1nc2ccc(C(=O)NCCc3c[nH]c4ccccc34)cn2c1N(C=O)CCC(C)C	none (no result: D1 PAM, D1 ag, D1 antag)
CCCC1([C@H](O)C/C=C/[C@H]2[C@H](O)CC(=O)[C@@H]2CCCCCCC(=O)OC)CCC1	none (no result: D3 antag, D1 PAM, D1 ag, D1 antag)
Cc1cccc(NS(=O)(=O)c2cccc(C(=O)NCC(c3ccco3)N3CCCCC3)c2)c1 (stereo not drawn)	D3 antag -63.7
Cc1ccc(N(CC(=O)Nc2ccc(F)cc2F)S(=O)(=O)c2cccs2)cc1	none (no result: D3 antag)
COc1ccccc1N=c1scc(-c2ccc(S(=O)(=O)N3CCCC3)cc2)n1C	D1 antag -34 (no result: D3 antag)
Clc1ccc(Cl)c(OCCN2CCOCC2)c1	D3 antag -52
CCC(=O)Nc1ccc(-c2nnc3c4ccccc4c(C)nn23)cc1	D1 antag -39.3 (no result: D3 antag)
CC(=O)c1cccc(S(=O)(=O)N2CCCC(c3nc4c(nnn4Cc4ccccc4Cl)c(=O)[nH]3)C2)c1 (stereo not drawn)	none
Cc1ccc2c(c1)sc(C)[n+]2CCCS(=O)(=O)[O-]	D3 antag -86
COc1cccc(CNc2cnc3ccccc3c2)c1O	none
COc1ccc(NC(=O)CCS(=O)(=O)c2ccc(Cl)cc2)cc1	none
COc1cc(-c2noc(-c3cc4cccc(C)c4oc3=O)n2)cc(OC)c1OC	none (no result: D3 antag)
CCOC(=O)c1ccc(NC(=S)N(CCCN2CCN(CC)CC2)Cc2cccs2)cc1	D1 ag 49
Cc1nnc(NCc2ccc(Cl)cc2)c2c1nnn2Cc1ccc(F)cc1	none (no result: D3 antag)
Cc1ccc(CNC(=O)C2CC(c3ccccc3F)=NO2)cc1 (stereo not drawn)	none
Cc1cc(N2CCN(C(c3ccnc4ccccc34)c3nnnn3-c3c(C)cccc3C)CC2)c2ccccc2n1 (stereo not drawn)	none (no result: D1 PAM, D1 ag, D1 antag)
CCOC(=O)CC(NC(=O)N1CCC(CN2CCC(C)CC2)CC1)c1ccccc1 (stereo not drawn)	none (no result: D3 antag)
COc1ccc(NC(=O)CC2C(=O)N(c3cccc(OC)c3)C(=O)N2Cc2cccnc2)cc1 (stereo not drawn)	D1 antag -64.6 (no result: D3 antag)
CC1=C(C(=O)Nc2ccc(C)cc2C)C(c2ccc(C(=O)O)cc2)n2nc(SCc3ccccc3)nc2N1 (stereo not drawn)	D1 antag -59 (no result: D3 antag)
O=C(CCCN1C(=O)c2ccccc2C1=O)N1CCN(c2ccccn2)CC1	none
N#Cc1ccc(C(=O)OCC(=O)Nc2cccc(S(=O)(=O)NC3=NCCC3)c2)cc1	D3 antag inconclusive (no result: D1 PAM, D1 ag, D1 antag)
Cc1ccc(CN=c2c([N+](=O)[O-])nn(-c3cccc(Cl)c3)n2O)cc1	D1 antag -34
Cc1ccccc1-n1nc(C)c2cc(C(=O)NCc3cccnc3)sc21	D3 antag -60
COc1ccc(C2CC(=O)c3cnc(NC(=O)c4ccccc4)nc3C2)cc1OC (stereo not drawn)	none
CS(=O)(=O)c1ccc2nc(NC(=O)Nc3ccc(Cl)c(Cl)c3)sc2c1	DRD3 agonist 55.4
CC1=C(C#N)C(c2ccccc2)C2=C(N1)c1ccccc1C2=O (stereo not drawn)	none
C=CCc1c(C)nc(C)nc1N/N=C/c1ccc([N+](=O)[O-])cc1	D3 antag inconclusive
COc1ccc(CC(=O)NCC(c2cccs2)S(=O)(=O)c2ccc(F)c(C)c2)cc1 (stereo not drawn)	none (no result: D3 antag)
Cc1oc(-c2ccc(F)cc2F)nc1CN1CCN(C(=O)c2ccco2)CC1	none (no result: D1 PAM, D1 ag, D1 antag)
COc1ccc(Oc2ccc(/C=N/NC(=O)c3cccnc3)cc2[N+](=O)[O-])cc1	D1 antag -43
O=C(NC(=S)Nc1ccccc1Cl)C1CC1	D3 antag inconclusive

Bioassay records from PubChem BioAssay.
